Measurements reported in PubChem BioAssay AID624172 (National Center for Advancing Translational Sciences (NCATS), 2012).
Screen size: about 380,000 compounds; about 25 (0.007%) were called active. Calls come from the whole dose curve; as a rule, active = well fitted activation curve with a large enough effect; inconclusive = small, poorly fitted or top-dose-only effect; inactive = no such curve, though single readings can be large or run the other way. Not all results are given here.

Target: Glucagon-like peptide 1 receptor (Homo sapiens) (UniProt P43220)
Sequence (P43220 whole entry, looked up): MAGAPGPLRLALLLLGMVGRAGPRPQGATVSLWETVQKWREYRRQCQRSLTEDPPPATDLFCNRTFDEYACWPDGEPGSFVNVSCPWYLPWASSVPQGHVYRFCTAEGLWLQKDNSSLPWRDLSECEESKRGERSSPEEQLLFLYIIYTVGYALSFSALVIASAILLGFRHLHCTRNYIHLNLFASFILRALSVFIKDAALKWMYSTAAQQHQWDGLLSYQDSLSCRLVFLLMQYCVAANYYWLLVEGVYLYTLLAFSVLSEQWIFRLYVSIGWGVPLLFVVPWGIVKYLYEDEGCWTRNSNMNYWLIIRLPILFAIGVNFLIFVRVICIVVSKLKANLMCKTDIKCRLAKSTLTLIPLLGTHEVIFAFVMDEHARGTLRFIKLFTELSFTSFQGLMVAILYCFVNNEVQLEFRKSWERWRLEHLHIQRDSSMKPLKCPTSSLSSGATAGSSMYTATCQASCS
Experiment: qHTS of GLP-1 Receptor Agonists; note: % of control where 0% means no effect
Conditions: HEK293 GLP-1R CRE-luciferase, luminescence, 4-6 h, cells express a hypersensitive GLP-1R form; series mostly up to 45.6 µM; activation: at the top concentration
Description: The overall goal of this project was to develop a novel assay for discovering small molecule ligands for class B1 G protein-coupled receptors (GPCRs). Very few agonists (or inverse agonists) with generally weak activity for this entire group of physiologically important receptors are known to date. To establish proof-of-principle that this critical bottleneck can be overcome with a suitable screening approach, our studies focused on the class B1 receptor for glucagon-like peptide-1 (GLP-1R), a potential therapeutic target for diabetes and neurodegenerative disease.
The assay was developed in a "mix and measure" format using a cell-based functional readout. Toward this goal, stably transfected HEK293 cell clones were established that co-express (i) a cAMP-responsive luciferase reporter gene, and (ii) GLP-1Rs that upon ligand interaction either stimulate (agonists) or inhibit (inverse agonists) luciferase activity. In different cell lines to be used for screening, expressed GLP-1Rs are specifically optimized for high sensitivity detection of either weak agonists (hypersensitive receptor) or inverse agonists (constitutively active receptor mutant). In addition, control cell lines were developed that express either the cAMP-responsive reporter gene without recombinant GLP-1Rs (enabling initial exclusion of GLP-1R independent effects of candidate probes), or the reporter gene together with wild type GLP-1Rs (for confirmation of probe activity at this receptor), or the reporter gene in combination with the constitutively active orphan receptor GPR119 (enabling initial exclusion of GLP-1R independent inhibitory effects of candidate inverse agonists).
To that end, this assay was optimized for 1536-well format and screened against the MLSMR.
NIH Molecular Libraries Probe Production Network [MLPCN]
NIH Chemical Genomics Center [NCGC]
PI Name: Martin Beinborn, Tufts Medical Center
In a white solid 1536-well plate, 6 uL of cells are dispensed in DMEM without phenol red, 10% Nu serum, and 1% pen-strep medium. The plates are then incubated for 12 hours at 37 deg C at 5% CO2 before 23 nL of compounds are added. After a 4-6 hr incubation at37 deg C and 5% CO2, 3 uL of detection reagent are added and after a 12 min incubation at RT, a luminescent read is obtained on the ViewLux.

activation, inactive:
O=C1c2c(O)cccc2[C@@H]([C@@H]2O[C@H](CO)[C@@H](O)[C@H](O)[C@H]2O)c2cc(CO)cc(O)c21 0.834%, CCOCCCNC(=O)c1cn(CC)c2ccc(S(=O)(=O)N3CCc4ccccc4C3)cc2c1=O 1.02%, CC(=O)N1CCc2cc(Br)cc(S(=O)(=O)CCC(=O)NCCc3ccc(Cl)cc3)c21 0.617%, COc1ccc(Nc2ncc(C(=O)Nc3cc(C)ccc3OC)c3ccccc23)cc1 0.74%, COc1cc2nc(SCC(=O)Nc3ccccc3F)n3nc(-c4ccccc4)nc3c2cc1OC -0.682%, CCN(CC)c1ccc(C2C(C(N)=O)=C(C)Nc3nc(SCc4ccccc4)nn32)cc1 (stereo not given) 2.01%, CCCCCn1c(=O)[nH]c2cc(C(=O)Nc3ccc(F)cc3)ccc2c1=O 0.528%, CC[C@]1(C)CC(=O)NC1=O -4.13%, COc1cc(OC)c(NC(=O)c2c3c(nn2C)-c2ccccc2SC3)cc1Cl 0.142%, COc1ccc(-c2cc(C(F)(F)F)nc(SCC(=O)N(C)Cc3ccccc3)n2)cc1OC 4%, CC1(C)O[C@@H]2C[C@@H]3[C@H]4C[C@@H](F)C5=CC(=O)C=C[C@]5(C)[C@@]4(F)[C@@H](O)C[C@]3(C)[C@]2(C(=O)CO)O1 -0.578%, Cc1ccc(C)c(N2C(=O)N(Cc3c(F)cccc3Cl)c3ccccc3S2(=O)=O)c1 0.891%, COc1cccc(CNC(=O)C(NS(=O)(=O)c2ccc3nc(C)sc3c2)C(C)C)c1 (stereo not given) -4.28%, Cc1cc2c(cc1S(=O)(=O)CCC(=O)Nc1ccc(OC(F)(F)F)cc1)OCC(=O)N2 18.1%, NC(=O)C(=O)N/N=C/c1ccc([N+](=O)[O-])o1 -3.04%, Cc1ccc(-c2ncc(Cl)cc2-c2ccc(S(C)(=O)=O)cc2)cn1 0.0129%, Cc1nnc(C(=O)NC(C)(C)c2nc(C(=O)NCc3ccc(F)cc3)c(O)c(=O)n2C)o1 12.6%, CC[C@]1([C@H]2O[C@@H]([C@@H]3O[C@](O)(CO)[C@@H](C)C[C@H]3C)C[C@H]2C)CC[C@@H]([C@]2(C)CC[C@@]3(C[C@@H](O)[C@@H](C)[C@@H]([C@H](C)[C@H](OC)[C@H](C)C(=O)O)O3)O2)O1 -2.14%, COc1ccc(NC(=O)C2CCCN(S(=O)(=O)c3c(C)[nH]c(=O)[nH]c3=O)C2)c(OC)c1 (stereo not given) -0.467%, Cc1cccc(C)c1NC(=O)NC1=CCCN1C 4.03%, CCCN(C(=O)Cn1cc(S(=O)(=O)N2CCN(c3ccccc3F)CC2)c2ccccc2c1=O)c1cccc(C)c1 -0.739%, C[C@@H]1C[C@H]2[C@@H]3C[C@H](F)C4=CC(=O)C=C[C@@]4(C)[C@]3(F)[C@H](O)C[C@]2(C)[C@@]1(O)C(=O)CO -0.723% [at 19.8 µM], CCCC(=O)O[C@]1(C(=O)COC(=O)CC)CC[C@@H]2[C@@H]3CCC4=CC(=O)CC[C@]4(C)[C@H]3[C@@H](O)C[C@@]21C -1.61%, CC(=O)CC(c1ccccc1)C1C(=O)Oc2ccccc2C1=O (stereo not given) -4.85%, COc1cc2c(cc1OC)[C@@H](Cc1cc(OC)c(OC)c(OC)c1)[N+](C)(CCCOC(=O)CC/C=C/CCC(=O)OCCC[N+]1(C)CCc3cc(OC)c(OC)cc3[C@H]1Cc1cc(OC)c(OC)c(OC)c1)CC2 (stereo not given in full) -0.798%, Cc1cc(OCC(=O)NCC2(N(C)C)CCCCC2)cc(C)c1Cl -2.17%, CC(=O)c1ccc(NC(=O)C2CCN(S(=O)(=O)c3c(C)noc3/C=C/c3ccc(C)cc3)CC2)cc1 -2.34%, COc1ccc(NC(=O)c2cnc(Nc3ccc(C)c(Cl)c3)c3ccccc23)cc1OC -1.26%, O=C(NCc1ccccc1)C1CCN(S(=O)(=O)c2ccc3[nH]c(=O)ccc3c2)CC1 1.16%, CC1=Nc2cc(C(=O)N3CCC(C)CC3)ccc2Sc2ccc(Cl)cc21 0.558%, Cc1cn([C@H]2CC(F)[C@@H](CO)O2)c(=O)[nH]c1=O (stereo not given in full) 7%, Cc1cccc(-n2c(=O)c3c(c4cc(C)ccc4n3C)n(CC(=O)Nc3ccccc3Cl)c2=O)c1 0.522%, O=C(O)CCCCC(=O)O -6.16%, Cc1ccc(CCNC(=O)Cn2c(-c3cccs3)cc3cc(F)ccc32)cc1 -0.201%, CC(C)(O)c1ccccc1CC[C@H](SCC1(CC(=O)O)CC1)c1cccc(/C=C/c2ccc3ccc(Cl)cc3n2)c1 5.38%, CO/N=C(\C(=O)N[C@@H]1C(=O)N2C(C(=O)O)=C(Cn3nnc(C)n3)CS[C@H]12)c1csc(N)n1 -4.78%, COc1ccc(CCNC(=O)CCCCn2c(=O)c3ccccc3n(Cc3ccccc3C)c2=O)cc1OC 12.4%, CCOc1ccc(CNCCSc2nnnn2C)cc1 -0.857%, CC(O)COc1ccccc1 (stereo not given) -2.13%, Cc1ccc(C(=O)Nc2ccc(OCc3cc(=O)n4c5c(sc4n3)CCCC5)cc2)cc1 -0.745%, COc1cc([C@@H]2c3cc4c(cc3[C@@H](O[C@@H]3O[C@@H]5CO[C@@H](C)O[C@H]5[C@H](O)[C@H]3O)[C@H]3COC(=O)[C@H]23)OCO4)cc(OC)c1OP(=O)(O)O -0.904%, Cn1c(=O)c2c(nc(NCCc3ccccc3)n2Cc2ccccc2Br)n(C)c1=O 1.23%, COc1ccccc1-c1ccnc2[nH]n(-c3ccccc3)c(=O)c12 0.335%, CN(C)CCCn1c(-c2ccc(Cl)cc2)csc1=Nc1ccccc1 15.8%, COc1cc(C[C@H]2NCCc3cc(O)c(O)cc32)cc(OC)c1OC 25.4%, O=C(Nc1cccc2cccnc12)c1cccc2c(Br)cccc12 0.0139%, COc1ccc(CCNC(=O)CCc2c(C)nc3c(c(C)nn3-c3ccc(C)c(C)c3)c2C)c(OC)c1OC -0.6%, CCn1cc(C(=O)OCC(=O)Nc2cc(C)cc(C)c2)c(=O)c2ccc(C)nc21 -2.48%, CN(CC(=O)Nc1ccccc1F)S(=O)(=O)c1ccc2c(c1)c(=O)n(C)c(=O)n2C -1.36%, Cc1c(O)cc2c(c1C)O[C@](C)(CCC[C@H](C)CCC[C@H](C)CCCC(C)C)CC2 7.18%, COc1ccc(C2(C#N)CCC(C(=O)O)CC2)cc1OC1CCCC1 (stereo not given) -2.56%, Cc1ccc(NC(=O)c2oc3ccccc3c2NC(=O)Cc2cccs2)cc1 0.593%, NNc1nnc(NN)c2ccccc12 12.5%, O=C(C1CCCN(S(=O)(=O)c2cccc3nonc23)C1)N1CCN(c2ccccc2F)CC1 (stereo not given) -1.48%, COc1cccc(NC(=O)N(Cc2cn(C)c3ccccc23)C2CCCCCC2)c1 -6.68%, COc1ccc2[nH]c3c(c2c1)CCN(C(=O)CCC1CCCC1)C3c1ccc(F)cc1 (stereo not given) 0.944%, Nc1ccccc1N 1.01% [at 96 µM], NNc1nnc(Cc2ccncc2)c2ccccc12 -3.34%, CC(=O)OCC(=O)[C@@]1(O)CC[C@@H]2[C@H]3CCC4=CC(=O)C=C[C@]4(C)[C@]3(F)[C@@H](O)C[C@@]21C -1.89% [at 19.8 µM], CCC(CC)C(=O)N1CCc2cc(OC)c(OC)cc2C1COc1ccc(F)cc1 (stereo not given) 18.6%, CCC[C@H]1C(=O)N2C(N(C)C)=Nc3ccc(C)cc3N2C1=O 2.77% [at 19.8 µM], C=C1C(=CC=C2CCC[C@@]3(C)[C@@H]2CC[C@H]3[C@H](C)CCCC(C)C)C[C@@H](O)C[C@@H]1O 7.68%, O=C1C(c2[nH]c3ccccc3c2O)=Nc2ccccc21 17.2%, CC(=O)OC[C@H]1O[C@@H](O[C@H]2[C@H](O)[C@@H](OC(=O)c3ccccc3C(=O)O)[C@H](O)O[C@@H]2COC(C)=O)[C@H](O)[C@@H](OC(=O)c2ccccc2C(=O)O)[C@@H]1O 5.47%, COc1ccc(CNC(=O)c2cc3cccc(OC)c3oc2=O)cc1 -5.88%, O=C(C1CC1)N1CCc2cc(Br)cc(S(=O)(=O)N3CCN(c4ccccc4F)CC3)c21 0.0455%, O=C(O)CCC(=O)O -1.33%, COc1ccc(OC)c([C@H](O)CNC(=O)CN)c1 1.93% [at 19.8 µM], O=C(NC1CCCCC1)c1ccc2c(c1)N(Cc1ccc(Cl)cc1)C(=O)c1ccccc1S2=O (stereo not given) -3.48%, Cc1ccc(C)c(CN2C(=O)c3ccccc3S(=O)c3ccc(C(=O)N4CCOCC4)cc32)c1 (stereo not given) -0.515%, COc1ccc(S(=O)(=O)NCCSc2nnnn2-c2ccccc2)cc1 0.741%, CC(=O)OC1C([N+]2(C)CCCCC2)C[C@H]2C3CC[C@H]4C[C@H](OC(C)=O)C([N+]5(C)CCCCC5)CC4(C)C3CCC12C (stereo not given in full) -1.14%, CCOC(=O)Cc1cccc(-c2cc(CCCCCCc3ccc(O[C@H]4O[C@H](COC(C)=O)[C@@H](OC(C)=O)[C@H](OC(C)=O)[C@@H]4OC(C)=O)c(-c4cccc(CC(=O)OCC)c4)c3)ccc2O[C@H]2O[C@H](COC(C)=O)[C@@H](OC(C)=O)[C@H](OC(C)=O)[C@@H]2OC(C)=O)c1 2.49%, O=C(CCn1c(=O)c2ccccc2n(Cc2ccc(Cl)cc2)c1=O)NCc1ccc2c(c1)OCO2 -0.608%, COc1ccc(-c2nc3ccccc3s2)cc1NC(=O)COc1ccccc1C 5.28%, CSc1ccc(C2C(C(=O)Nc3ccccc3)=C(C)Nc3nc4ccccc4n32)cc1 (stereo not given) 5.83%, O=C(O)[C@@H](S)[C@H](S)C(=O)O -4.55%, CCC(C)C1OC2(C=CC1C)CC1CC(C/C=C(/C)C(OC3CC(OC)C(OC4CC(OC)C(NC(C)=O)C(C)O4)C(C)O3)C(C)/C=C\C=C3\COC4C(O)C(C)=CC(C(=O)O1)C34O)O2 (stereo not given) -1.5%, CCc1nc2onc(C)c2c(=O)n1CC(=O)O -2.43%, CC1=C(C(=O)OCC2CCCCC2)C(c2c(F)cccc2Cl)CC(=O)N1 (stereo not given) 0.542%, CCCCCn1c(CCNC(=O)c2ccc(F)cc2)nc2ccccc21 -6.1%, O=c1cc2nc(-c3ccccc3)nc(SCCOc3ccc(Cl)cc3)n2[nH]1 0.394%, C[C@H]1C[C@H]2[C@@H]3CCC4=CC(=O)C=C[C@]4(C)[C@@H]3C(=O)C[C@]2(C)[C@@]1(O)C(=O)CO 8.98%, COc1cc2c(cc1OC)CC(=O)N(CCCN(C)C[C@H]1Cc3cc(OC)c(OC)cc31)CC2 -1.07%

outcome, inactive:
CC1(C)OC[C@@H](COC(=O)CCc2ccc(OC[C@@H](O)CNCCNC(=O)N3CCOCC3)cc2)O1
